Screens: PubChem BioAssay, National Center for Advancing Translational Sciences (NCATS)
HTT ATP protect = Huntington cell model cytoprotection by ATP luminescence; PC12 HTT-Q103 induced, cytoprotection, ATP luminescence, 40 h; Potency, µM (titrated, usually from 56.4 µM), for the others: cytoprotection (ATP increase), usual class: activators; actives 0.14% (n = 230,000); note: potency is the fitted concentration of half-maximal effect; % of control where 0% means no effect; nearly all actives have a fitted effect of over 45% in size
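Cells were plated at 1500 per well in phenol red-free DMEM with 5% equine and 5% calf serum. Tebufenozide (100 nM final) and compounds were added, then ATPlite reagent, and luminescence was read.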
KDM4E inh = inhibitors of human JMJD2E histone demethylase; B2RXH2; JMJD2E catalytic domain, FDH-coupled NADH fluorescence (FDH is formaldehyde dehydrogenase); Potency, µM (series often up to 57.1 µM), for inactives: at the highest dose activity change, negative = inhibition, most hits filed as inhibitors; actives 1.6% (n = 230,000); active = well fitted inhibition curve with a large enough effect, not every such curve was filed as active; inconclusive = small, poorly fitted or top-dose-only effect, or another doubt; inactive = no such curve, though single readings can be large or run the other way;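 note: potency is the fitted concentration of half-maximal effect; 0% = wells with enzyme and -100% = buffer wells without enzyme; nearly all actives have a fitted effect of over 50% in size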
Target sequence (B2RXH2 1-337 limits assumed): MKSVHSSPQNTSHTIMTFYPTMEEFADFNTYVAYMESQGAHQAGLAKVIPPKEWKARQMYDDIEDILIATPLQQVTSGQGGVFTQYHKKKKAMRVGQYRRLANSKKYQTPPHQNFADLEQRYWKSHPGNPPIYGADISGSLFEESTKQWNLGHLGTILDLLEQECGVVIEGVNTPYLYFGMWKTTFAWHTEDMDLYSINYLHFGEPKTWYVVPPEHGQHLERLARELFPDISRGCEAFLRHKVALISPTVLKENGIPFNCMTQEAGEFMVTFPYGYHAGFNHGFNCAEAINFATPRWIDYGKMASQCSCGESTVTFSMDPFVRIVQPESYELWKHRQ
HttQ103 aggreg = reduces HttQ103-GFP aggregates in PC12 cells | PC12 HttQ103-GFP aggregates, Acumen cytometry, 40 h | Potency, µM (titrated, usually from 46.1 µM), inactives show top-dose activity change, negative = inhibition, most hits filed as inhibitors | actives 1.1% (n = 220,000) | AID 1688; note: potency is the fitted concentration of half-maximal effect; % is set by controls: 0 for no effect and ±100 for the full control effect; nearly all actives have a fitted effect of over 60% in size
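Read-out: GFP aggregate count by laser scanning cytometer (488 nm excitation, 500-530 nm emission, 1–25 µm objects >6 SD above background). Cells: PC12, inducible HTTex1-Q103-GFP, 100 nM tebufenozide; compounds titrated.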
CBFb-RUNX1 inh = inhibitors of human CBF-beta and RUNX1 interaction; Q01196+Q13951; AlphaScreen CBFb-His/RUNX1-biotin binding, biochemical; Potency, µM (highest dose often 59.8 µM), without a hit: top-dose activity, negative = inhibition, usual class: inhibitors; 230,000 tested, under 10 active; AID 1477; note: % of control where 0% means no effect
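Bead-based AlphaScreen assay; binding partners His-tagged CBF-beta and biotinylated RUNX1 at 30 nM each. Compound exposure 15 min after a 20-min protein preincubation; bead step 90 min; all steps at room temperature.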
HPGD block = blocks human HPGD enzyme activity; purified HPGD, NADH fluorescence kinetic, PGE2 substrate; Potency, µM, without a hit: at the highest dose activity change, negative = inhibition, actives largely listed as inhibitors; actives 4.3% (n = 150,000); AID 894; active = well fitted inhibition curve with a large enough effect, not every such curve was filed as active; inconclusive = small, poorly fitted or top-dose-only effect, or another doubt; inactive = no such curve, though single readings can be large or run the other way; note: potency is the fitted concentration of half-maximal effect; % is set by controls: 0 for no effect and ±100 for the full control effect
Target sequence (P15428 whole entry, looked up): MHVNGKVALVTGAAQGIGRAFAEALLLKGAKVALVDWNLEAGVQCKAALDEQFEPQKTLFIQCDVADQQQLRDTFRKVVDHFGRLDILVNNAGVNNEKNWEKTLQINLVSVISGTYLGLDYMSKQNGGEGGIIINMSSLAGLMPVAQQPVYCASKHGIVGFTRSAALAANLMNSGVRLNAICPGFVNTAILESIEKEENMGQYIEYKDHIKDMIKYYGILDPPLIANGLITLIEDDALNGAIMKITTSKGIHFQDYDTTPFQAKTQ
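NADH formation kinetics: reaction with 30 uM PGE2 and 1 mM NAD+ (final), 20 nM enzyme, Tris-HCl pH 8 with Tween 20, after 15 min compound preincubation at room temperature. Fluorescence change, last versus first of five reads.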
ALDH1A1 block = ALDH1A1 (human) enzyme inhibition | P00352 | Purified ALDH1A1, NADH fluorescence, propionaldehyde substrate | Potency, µM (doses to about 75.3 µM), for the others: at the highest dose activity, negative = inhibition, usual class: inhibitors | actives 7.3% (n = 220,000) | AID 1030; active = well fitted inhibition curve with a large enough effect, not every such curve was filed as active; inconclusive = small, poorly fitted or top-dose-only effect, or another doubt; inactive = no such curve, though single readings can be large or run the other way;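 note: potency is the fitted concentration of half-maximal effect; plate controls were no enzyme wells and a reference inhibitor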
Starred values were filed as active, the others as inactive; ? = inconclusive; · = no result shown; [ ] = dose if it differs, or a comment. Only some compounds are listed: those with a hit (about 9.8% of all), similar ones and a draw of the others. Unless noted, calls come from the whole dose curve; as a rule, active = well fitted curve in the direction sought with a large enough effect; inconclusive = small, poorly fitted or top-dose-only effect, or another doubt; inactive = no such curve, though single readings can be large; an effect the other way counts as inactive or inconclusive.

SMILES	HTT ATP protect	KDM4E inh	HttQ103 aggreg	CBFb-RUNX1 inh	HPGD block	ALDH1A1 block
O=C(Nc1ccc2[nH]c(=S)sc2c1)Nc1ccccc1F	-11%[10 µM]	-6%	13%[9.22 µM]	-11%	·	1µM*
N#CC1=C(SCC(=O)NC2CCCCC2)NC(=O)CC1c1ccco1 (stereo unspecified)	-5%	3%	-8%	-2%	-17%	11µM*
CCN(CC)c1ccc(CN2CCC(C(=O)NCc3ccc(C)cc3)CC2)cc1	17%[10 µM]	-2%	-11%[9.22 µM]	8%	·	14µM*
CCCCCCC(=O)Nc1ccc(C(=O)N2CCCC2)cc1	-13%	1%	1%	6%	4µM*	?
COc1ccc(CC2NCCC3(O)CCCCC23)cc1 (stereo unspecified)	-7%	0%	-7%	9%	-19%	16µM*
O=C(Cc1ccccc1)Nc1scc(-c2ccccc2)c1C(=O)N1CCOCC1	13%	0%	15%	1%	-1%	-3%
CCN(CC)C(=O)c1ccc(-c2ccccc2)cc1	·	4%	5%	2%	0.63µM*	?
CC[C@H](C)[C@H](NC(=O)[C@H](CCC(=O)O)NC(=O)[C@H](CO)NC(=O)[C@@H](NC(=O)[C@H](C)N)C(C)C)C(=O)N[C@@H](CCC(N)=O)C(=O)N[C@@H](CC(C)C)C(=O)N[C@@H](CCSC)C(=O)N[C@@H](Cc1cnc[nH]1)C(=O)N[C@@H](CC(N)=O)C(=O)N[C@@H](CC(C)C)C(=O)NCC(=O)N[C@@H](CCCCN)C(=O)N[C@@H](Cc1cnc[nH]1)C(=O)N[C@@H](CC(C)C)C(=O)N[C@@H](C)C(=O)N[C@@H](CO)C(=O)N[C@H](C(=O)N[C@@H](CCC(=O)O)C(=O)N[C@@H](CCCNC(=N)N)C(=O)N[C@@H](CCSC)C(=O)N[C@@H](CCC(N)=O)C(=O)N[C@@H](Cc1c[nH]c2ccccc12)C(=O)N[C@@H](CC(C)C)C(=O)N[C@@H](CCCNC(=N)N)C(=O)N[C@@H](CCCCN)C(=O)N[C@@H](CCCCN)C(=O)N[C@@H](CC(C)C)C(=O)N[C@@H](CCC(N)=O)C(=O)N[C@@H](CC(=O)O)C(=O)N[C@H](C(=O)N[C@@H](Cc1cnc[nH]1)C(=O)N[C@@H](CC(N)=O)C(=O)N[C@@H](Cc1ccccc1)C(=O)O)C(C)C)C(C)C	·	·	·	7%	·	·
N#Cc1c(NC(=O)CSc2nnnn2C2CCCC2)sc2c1CCCC2	16%[1.9 µM]	9%	-6%	15%	-21%	3.5µM*
O=C1N=c2ccccc2=C1c1[nH]c(=S)[nH]c1O	2%[10 µM]	-2%	-22%	10%	-26%	11µM*
CCOC(=O)c1[nH]c(CSc2nnnn2-c2ccccc2C)c(C(=O)OCC)c1C	-21%	8%	-13%	6%	3%	3.5µM*
COc1ccc(-c2cc(C(F)(F)F)n3nc(C(=O)N4CCCCC4)cc3n2)cc1	-21%	?	-12%	5%	?	?
CN(C)S(=O)(=O)c1ccc(NC(=O)c2ccc(Br)o2)cc1	-6%[10 µM]	2%	-3%	4%	-9%	1%
CC(C)(C)n1nnnc1CN1CCSCC1	-1%[10 µM]	-7%	-25%	11%	-2%	25µM*
O=C(NNC(=S)Nc1cccc(C(F)(F)F)c1)c1cccc(Cl)c1	21%[10 µM]	-6%	?	-21%	-8%	22µM*
COc1ccc(NC(=O)Cn2c(-c3ccccc3)cc(C(C)=O)c2C)c(OC)c1	-60%	7%	-7%	-4%	·	9%
CCCCc1ccc(NC(=O)CC(C)C)cc1	·	-12%	·	9%	·	3%
Cc1cc(C)nc(N2CCCC(CCC(=O)NCc3ccc(F)c(F)c3)C2)n1 (stereo unspecified)	9%[10 µM]	?	7%[9.22 µM]	1%	·	?
CCOc1cc(N2CCOCC2)c(OCC)cc1NC(C)C(=O)N1CCC(C)CC1 (stereo unspecified)	-15%[10 µM]	11µM*	19%	-5%	·	11µM*
CC(=O)N(C1=C(O)c2ccccc2C(=O)C1=O)C1CCCCC1	-13%	?	-15%	-1%	-26%	10µM*
COc1ccc(-n2c(C)c3c(OC)cccc(=O)c3c2C)cc1	12%	-3%	?	-14%	-25%	0%
COc1ccc(C(=O)c2c(C)c3ccccc3n2CC(O)CNC(C)C)cc1 (stereo unspecified)	·	5%	22µM*	21%	-10%	?
[O-]/C(=C(\C(=S)NCc1ccc2c(c1)OCO2)[n+]1ccccc1)c1ccc(Cl)s1	-15%	-12%	20%	-18%	·	16µM*
S=C(NC1CCCCC1)c1ccc2c(c1)OCO2	-45%	-2%	-12%	-2%	20µM*	?
CCc1cc2c(=O)n(Cc3ccccc3)c(SC3CCOC3=O)nc2s1 (stereo unspecified)	-7%	-3%	2%	1%	·	2.8µM*
SMILES	HTT ATP protect	KDM4E inh	HttQ103 aggreg	CBFb-RUNX1 inh	HPGD block	ALDH1A1 block
Cc1ccc(CN=C2NC(=O)C(CC(=O)NCCc3ccccc3)S2)cc1 (stereo unspecified)	11%[10 µM]	-3%	15%	9%	·	?
COc1ccccc1N1CC(C)(C)C(=O)N(C(=O)c2c(F)cccc2Cl)C1=S	26%[10 µM]	-4%	5%[9.22 µM]	-11%	·	·
Cc1ccc(/C=N/n2c(COc3ccccc3)n[nH]c2=S)o1	-33%	-10%	24%[9.22 µM]	3%	·	11%
COCCNC(=O)/C(C#N)=C/c1cccc(NC(=O)c2ccccc2Cl)c1	14%[10 µM]	?	-21%	-2%	?	16µM*
CN(Cc1nc2c(s1)CCCC2)C(=O)CCc1nnc(-c2ccc3c(c2)OCO3)o1	29%[10 µM]	?	40%[9.22 µM]	5%	·	·
O=C(c1ccc(F)cc1F)C1CCN(c2ccc([N+](=O)[O-])cn2)CC1	5%[10 µM]	-30%	-1%[9.22 µM]	-5%	·	20µM*
CCOC(=O)c1cc2c(C)[nH]c(C)c2cc(C(=O)OCC)c1=O	0%[10 µM]	?	0%[9.22 µM]	-20%	·	25µM*
O=C(NCC1CCCO1)c1ccc2nc(N3CCCCC3)sc2c1 (stereo unspecified)	-21%	2%	11%	-8%	?	?
Fc1ccc(Nc2ccc3ccccc3n2)c(F)c1	-84%	22µM*	3%	8%	·	?
CCOC(=O)C1(CCOc2ccccc2)CCN(Cc2ccc(-n3cccn3)cc2)CC1	30%[10 µM]	-28%	25%[9.22 µM]	-3%	·	-11%
CC(C)Cn1c(N)c(C(=O)COC(=O)C2=COCCO2)c(=O)n(C)c1=O	20%	0%	-17%	2%	-15%	-1%
Cc1nnc(SC(C(=O)Nc2ccc(Cl)c([N+](=O)[O-])c2)c2ccccc2)[nH]c1=O (stereo unspecified)	-18%	-2%	?	1%	·	?
CCCCn1nnnc1SCC(=O)Nc1sc2c(c1C#N)CCCC2	-15%[10 µM]	3%	?	0%	-14%	28µM*
CCOC(=O)C1C(=O)CC(C)(O)C(C(=O)OCC)C1c1ccc([N+](=O)[O-])cc1 (stereo unspecified)	0%[10 µM]	3%	15%[9.22 µM]	5%	·	·
O=C(Nc1cccnc1)c1noc2c1CCCC2	2%	7%	23%	-4%	-14%	22µM*
O=C(NCCC1=CCCCC1)C1CCN(S(=O)(=O)c2ccccc2)CC1	-50%	0%	2%[9.22 µM]	5%	·	?
O=C(Cn1nnc(-c2cccc(C(F)(F)F)c2)n1)NC1CCCC1	-29%[0.074 µM]	7%	0%	10%	-5%	20%
O=C(c1cccc([N+](=O)[O-])c1)c1ccc2c(c1)C(=O)N(c1c[nH]c(=O)[nH]c1=O)C2=O	4%[10 µM]	0%	21%	8%	·	-7%
C(=N\Nc1nc(-c2cccnc2)nc2ccccc12)/c1ccccc1	-9%[10 µM]	?	-10%[9.22 µM]	-1%	·	·
Cn1cccc1/C=C1\Cc2ccccc2C1=O	15%	-7%	3%	-9%	·	11µM*
